Data on 10 molecules can be found in PubChem BioAssay (NCI).

Compounds without any hit were thinned out: in the full panel of roughly 79,000, 15% have a hit. Values without a mark were called inactive. Active and inactive are the calls of the source. No stated cut-off is given here; in the data, active means growth inhibition above about 70%; inactive means the rest.

The nature of assay [1]: NCI Yeast Anticancer Drug Screen. Data for the rad50 strain (AID 155).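 Further: 0% = growth of vehicle-only cultures of the same strain.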 The following applies: S. cerevisiae rad50 strain growth inhibition, stronger effect = higher value. A digest of the protocol: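 Inhibition values express reduced yeast growth in compound-treated cultures relative to vehicle-treated controls.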
The nature of assay [2]: NCI Yeast Anticancer Drug Screen. Data for the mec2-1 strain (AID 157). The following applies: S. cerevisiae mec2-1 strain, stronger effect = higher value. A digest of the protocol: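 Readout is yeast growth inhibition, normalised to vehicle-treated controls, in the mec2-1 strain exposed to compound.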
Assay [3] is described as follows: NCI Yeast Anticancer Drug Screen. Data for the sgs1 mgt1 strain (AID 161).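 Further: 0% = growth of cultures given vehicle only.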 The following applies: S. cerevisiae sgs1 mgt1 strain, stronger effect = higher value. A digest of the protocol: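 Growth of a repair-deficient yeast mutant was monitored after compound treatment and expressed as inhibition relative to vehicle-treated cultures.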
Assay [4] is described as follows: NCI Yeast Anticancer Drug Screen. Data for the cln2 rad14 strain (AID 165).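 Further: 0% = growth equal to vehicle treated cultures.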 The following applies: S. cerevisiae cln2 rad14 strain, stronger effect = higher value. A digest of the protocol:
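Relative to vehicle controls, growth inhibition of compound-treated cln2 rad14 yeast was recorded.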

The nature of assay [5]: NCI Yeast Anticancer Drug Screen. Data for the bub3 strain (AID 167). The following applies: S. cerevisiae bub3 mutant strain, stronger effect = higher value. A digest of the protocol: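 Steps: expose the mutant yeast strain to compound; grow alongside vehicle-treated cultures; measure growth; express inhibition against the vehicle cultures.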
A short description of assay [6]: NCI Yeast Anticancer Drug Screen. Data for the mlh1 rad18 strain (AID 175). The following applies: S. cerevisiae mlh1 rad18 strain growth inhibition, stronger effect = higher value. In short, it runs like this: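 Test agents were incubated with a yeast strain of defined genotype (DNA damage repair defect). Inhibition of growth was derived by comparison with vehicle-exposed cultures.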

Setting [7] is: at 5.0 µM (retest, dose inferred, filed as 0.5).
[8] abbreviates: at 50.0 µM (retest, dose inferred, filed as 5.0).

For the molecule `CCCCCCCCCCCC(=O)OCC(C)C`, the growth inhibition was 5% in assay [1] (setting [7]); -19% in assay [1] (setting [8]); 0.95% in assay [1] (at 50.0 µM); -7% in assay [2] (setting [7]); 20% in assay [2] (setting [8]); -13% in assay [2] (at 50.0 µM). Moreover, the growth inhibition in assay [3] (setting [7]) was 0%; in assay [3] (setting [8]), 4%; in assay [3] (at 50.0 µM), 7.55%; in assay [4] (setting [7]), 20%; in assay [4] (setting [8]), -11%; in assay [4] (at 50.0 µM), -3.95%. Besides, the growth inhibition in assay [5] (setting [7]) is 0%; in assay [5] (setting [8]) it was -18%; in assay [5] (at 50.0 µM), -2.1%; in assay [6] (setting [7]), -16%; in assay [6] (setting [8]), -8%; in assay [6] (at 50.0 µM), 15.5%.
As for `CC(C)(Br)C(=O)c1ccc([N+](=O)[O-])o1`, the growth inhibition is 49% in assay [1] (setting [7]); 99% (active) in assay [1] (setting [8]); 90.6% (active) in assay [1] (at 50.0 µM); 62% in assay [2] (setting [7]); 100% (active) in assay [2] (setting [8]); 93.5% (active) in assay [2] (at 50.0 µM). Moreover, the growth inhibition in assay [3] (setting [7]) was 85% (active); in assay [3] (setting [8]) it was 100% (active); in assay [3] (at 50.0 µM) it was 89.4% (active); in assay [4] (setting [7]) it was 51%; in assay [4] (setting [8]), 99% (active); in assay [4] (at 50.0 µM), 84.2% (active). The growth inhibition in assay [5] (setting [7]) is 42%; in assay [5] (setting [8]), 99% (active); in assay [5] (at 50.0 µM) it was 91.8% (active); in assay [6] (setting [7]) it was 91% (active); in assay [6] (setting [8]), 99% (active); in assay [6] (at 50.0 µM), 91% (active).
For `O=C1/C(=C/c2ccc(Cl)c(Cl)c2)CN(C(=O)CCN2CCOCC2)C/C1=C\c1ccc(Cl)c(Cl)c1`, the growth inhibition is 99% (active) in assay [1] (setting [7]); 86% (active) in assay [1] (setting [8]); 41% in assay [1] (at 50.0 µM); 99% (active) in assay [2] (setting [7]); 94% (active) in assay [2] (setting [8]); 85.8% (active) in assay [2] (at 50.0 µM). Further, the growth inhibition in assay [3] (setting [7]) was 99% (active); in assay [3] (setting [8]), 92% (active); in assay [3] (at 50.0 µM), 85.2% (active); in assay [4] (setting [7]), 90% (active); in assay [4] (setting [8]) it was 89% (active); in assay [4] (at 50.0 µM) it was 87.3% (active). Moreover, the growth inhibition is 99% (active) in assay [5] (setting [7]), 89% (active) in assay [5] (setting [8]) and 89% (active) in assay [5] (at 50.0 µM).
On to `O=C1c2ccccc2-c2cc([N+](=O)[O-])c([N+](=O)[O-])cc21`, for which the growth inhibition is 16% in assay [1] (setting [7]); 99% (active) in assay [1] (setting [8]); 93.2% (active) in assay [1] (at 50.0 µM); 19% in assay [2] (setting [7]); 45% in assay [2] (setting [8]); 98.6% (active) in assay [2] (at 50.0 µM). Further, the growth inhibition is 21% in assay [3] (setting [7]); 99% (active) in assay [3] (setting [8]); 96% (active) in assay [3] (at 50.0 µM); -15% in assay [4] (setting [7]); 90% (active) in assay [4] (setting [8]); 90% (active) in assay [4] (at 50.0 µM). Further, the growth inhibition in assay [5] (setting [7]) is 7%; in assay [5] (setting [8]) it was 99% (active); in assay [5] (at 50.0 µM), 98.7% (active); in assay [6] (setting [7]), 5%; in assay [6] (setting [8]) it was 98% (active); in assay [6] (at 50.0 µM), 98.3% (active).
`C/C(=N\NC(=S)NC(C)(C)C)c1ccccn1`: the growth inhibition was 20% in assay [1] (setting [7]); 99% (active) in assay [1] (setting [8]); 77% (active) in assay [1] (at 50.0 µM); 13% in assay [2] (setting [7]); 99% (active) in assay [2] (setting [8]); 85% (active) in assay [2] (at 50.0 µM). Further, the growth inhibition is 32% in assay [3] (setting [7]); 99% (active) in assay [3] (setting [8]); 90.5% (active) in assay [3] (at 50.0 µM); 31% in assay [4] (setting [7]); 99% (active) in assay [4] (setting [8]); 89.5% (active) in assay [4] (at 50.0 µM). For the same molecule, the values for the growth inhibition in assay [5] (setting [7]), in assay [5] (setting [8]) and in assay [5] (at 50.0 µM) were 18%, 99% (active) and 90.2% (active), respectively.
Take `Cc1cc(Oc2nc(Cl)nc(C(Cl)(Cl)Cl)c2Cl)cc(C)c1N(C)C` (tested in a mixture with another compound): the growth inhibition in assay [1] (setting [7]) was -5%; in assay [1] (setting [8]), 10%; in assay [1] (at 50.0 µM), 92.8% (active); in assay [2] (setting [7]) it was -6%; in assay [2] (setting [8]), -3%; in assay [2] (at 50.0 µM), 95.8% (active). Besides, the growth inhibition in assay [3] (setting [7]) is -2%; in assay [3] (setting [8]), 10%; in assay [3] (at 50.0 µM) it was 95.5% (active); in assay [4] (setting [7]), -12%; in assay [4] (setting [8]), -9%; in assay [4] (at 50.0 µM), 91.9% (active). Further, the growth inhibition is 7% in assay [5] (setting [7]); 30% in assay [5] (setting [8]); 92.6% (active) in assay [5] (at 50.0 µM); -8% in assay [6] (setting [7]); -5% in assay [6] (setting [8]); 95.7% (active) in assay [6] (at 50.0 µM).
Turning to `N#CC1(C#N)C2C=CC(c3coc4cccc2c34)C1(C#N)C#N` (centres undefined), the growth inhibition is 29% in assay [1] (setting [7]); 37% in assay [1] (setting [8]); 35.6% in assay [1] (at 50.0 µM); 17% in assay [2] (setting [7]); 27% in assay [2] (setting [8]); 35.9% in assay [2] (at 50.0 µM). Further, the growth inhibition in assay [3] (setting [7]) is 32%; in assay [3] (setting [8]), 37%; in assay [3] (at 50.0 µM), 75% (active); in assay [4] (setting [7]), 19%; in assay [4] (setting [8]) it was 27%; in assay [4] (at 50.0 µM), 19.2%. In addition, the growth inhibition in assay [5] (setting [7]) was 22%; in assay [5] (setting [8]), 47%; in assay [5] (at 50.0 µM), 58.2%; in assay [6] (setting [7]) it was 26%; in assay [6] (setting [8]), 47%; in assay [6] (at 50.0 µM) it was 57.9%.
Consider `O=C1C=CC(=O)c2ccc(=O)ccc21`, for which the growth inhibition was 38% in assay [1] (setting [7]); 99% (active) in assay [1] (setting [8]); 22.6% in assay [1] (at 50.0 µM); 25% in assay [2] (setting [7]); 99% (active) in assay [2] (setting [8]); -1.45% in assay [2] (at 50.0 µM). Also, the growth inhibition was 38% in assay [3] (setting [7]); 99% (active) in assay [3] (setting [8]); 25.9% in assay [3] (at 50.0 µM); 20% in assay [4] (setting [7]); 98% (active) in assay [4] (setting [8]); 28.4% in assay [4] (at 50.0 µM). The growth inhibition in assay [5] (setting [7]) is 27%; in assay [5] (setting [8]), 99% (active); in assay [5] (at 50.0 µM) it was -1.35%; in assay [6] (setting [7]) it was 71% (active); in assay [6] (setting [8]) it was 98% (active); in assay [6] (at 50.0 µM) it was 51.2%.
On to `CC[C@@H](C(=O)[C@@H](C)[C@@H](O)[C@H](C)CCc1ccc(C)c(O)c1C(=O)O)[C@H]1O[C@](CC)([C@H]2CC[C@](O)(CC)[C@H](C)O2)C[C@@H]1C`, for which the growth inhibition in assay [1] (setting [7]) was 36%; in assay [1] (setting [8]), 97% (active); in assay [1] (at 50.0 µM) it was 89.7% (active); in assay [2] (setting [7]) it was 48%; in assay [2] (setting [8]), 98% (active); in assay [2] (at 50.0 µM) it was 92% (active). The growth inhibition was 38% in assay [3] (setting [7]); 98% (active) in assay [3] (setting [8]); 91% (active) in assay [3] (at 50.0 µM); 71% (active) in assay [4] (setting [7]); 99% (active) in assay [4] (setting [8]); 87.8% (active) in assay [4] (at 50.0 µM). The growth inhibition is 65% in assay [5] (setting [7]); 98% (active) in assay [5] (setting [8]); 88.9% (active) in assay [5] (at 50.0 µM); 35% in assay [6] (setting [7]); 98% (active) in assay [6] (setting [8]); 89.3% (active) in assay [6] (at 50.0 µM).
With `COC(=O)/C(=C/C=C(c1ccccc1)c1ccccc1)N(C(C)=O)C(C)=O`, the growth inhibition in assay [1] (setting [7]) was 0%; in assay [1] (setting [8]) it was 13%; in assay [1] (at 50.0 µM), 99.4% (active); in assay [2] (setting [7]), 2%; in assay [2] (setting [8]) it was 25%; in assay [2] (at 50.0 µM), 99.6% (active). Besides, the growth inhibition in assay [3] (setting [7]) was 1%; in assay [3] (setting [8]) it was 67%; in assay [3] (at 50.0 µM) it was 99.6% (active); in assay [4] (setting [7]), 3%; in assay [4] (setting [8]) it was 7%; in assay [4] (at 50.0 µM), 99.4% (active). In addition, the growth inhibition is -1% in assay [5] (setting [7]); 11% in assay [5] (setting [8]); 99.7% (active) in assay [5] (at 50.0 µM); -3% in assay [6] (setting [7]); 39% in assay [6] (setting [8]); 99.6% (active) in assay [6] (at 50.0 µM).
